The source of these data is PubChem BioAssay (NCI).

Each structure is given as a SMILES string. The panel holds about 83,000 compounds, 20% with a hit somewhere; the sample as a whole holds those more often.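 The endpoint reported here, percent growth, reads 100 for growth as untreated, 0 for no net growth and -100 for all cells dead.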 Unmarked numbers belong to inactive results. Calls of active or inactive are those of the source. How the source made its calls: active means growth percent below 10; inactive means the rest.

Some test systems named below: NCI-H23 lung; NCI-H226 lung; NCI-H322M lung; HOP-62 NSCLC; NCI-H460 lung; HOP-92 NSCLC; NCI-H522 lung; A549/ATCC NSCLC; 786-0 renal; COLO 205 colon; DU-145 prostate; K-562 leukemia; MALME-3M melanoma; MDA-MB-231 breast; RXF 393 renal; SF-268 CNS; SF-295 CNS; SF-539 CNS; UACC-257 melanoma; M14 melanoma.
What all share (experiment): NCI-60 one-dose screen, 48 h (100 = growth as untreated, 0 = no growth, -100 = all killed)
Conditions in all cases: 10 µM unless noted

On to `CCCCC1=c2c([nH]c3ccc(OC)cc23)=NC2C=CC=NC12` (stereo not given), for which the growth was 81.4% with NCI-H23 lung; 89.3% in the test with NCI-H226 lung; 86.1% in the test with NCI-H322M lung; 90.8% in the test on HOP-62 NSCLC; 80.7% in the test with NCI-H460 lung; 103% in the test with HOP-92 NSCLC. Moreover, the growth in the test with NCI-H522 lung was 83.8%; with A549/ATCC NSCLC, 103%; in the test with 786-0 renal, 110%; with COLO 205 colon, 106%; in the test on DU-145 prostate, 98.8%; in the test on K-562 leukemia, 72.1%. For the same molecule, the growth in the test with MALME-3M melanoma was 108%; in the test on MDA-MB-231 breast it was 79.9%; with RXF 393 renal, 92.8%; in the test on SF-268 CNS, 93.1%; in the test on SF-295 CNS it was 106%; in the test on SF-539 CNS it was 93.7%. Further, the growth in the test on UACC-257 melanoma is 126%; in the test with M14 melanoma it was 101%.
Turning to `O=C1c2ccccc2C(=O)c2c1oc1c2c(=O)[nH]c2ccc(Cl)cc21`, the growth in the test on NCI-H23 lung is 21.2%; in the test with NCI-H226 lung it was -28.8% (active); in the test with NCI-H322M lung, 14%; with HOP-62 NSCLC, -38.7% (active); in the test on NCI-H460 lung, -69.7% (active); in the test on HOP-92 NSCLC, -37.2% (active). Further, the growth in the test on NCI-H522 lung is -16.8% (active); with A549/ATCC NSCLC, -0.0514% (active); in the test with 786-0 renal, 2.5% (active); in the test with COLO 205 colon, 85.7%; in the test with DU-145 prostate, -45.4% (active); in the test on K-562 leukemia, 12.9%. Further, the growth was -51.7% (active) in the test on MALME-3M melanoma; -42.2% (active) in the test with MDA-MB-231 breast; -46.3% (active) in the test on RXF 393 renal; -31.7% (active) with SF-268 CNS; -1.34% (active) in the test on SF-295 CNS; -28% (active) with SF-539 CNS. For the same molecule, the growth is 18.8% with UACC-257 melanoma and 10.4% in the test with M14 melanoma.
As for `COc1ccc(-n2cc(-c3ccc(Cl)c(Cl)c3)[nH]c2=O)cc1OC`, the growth with NCI-H23 lung was 94.8%; with NCI-H226 lung it was 97.5%; with NCI-H322M lung, 75.9%; in the test on HOP-62 NSCLC, 97.3%; in the test with NCI-H460 lung it was 107%; in the test on HOP-92 NSCLC it was 75%. The growth was 85.2% in the test on NCI-H522 lung; 89.6% in the test on A549/ATCC NSCLC; 59.5% in the test on 786-0 renal; 109% in the test on COLO 205 colon; 98.3% in the test on DU-145 prostate; 80.2% in the test on K-562 leukemia. The growth in the test on MALME-3M melanoma was 80.1%; with MDA-MB-231 breast it was 85.1%; with RXF 393 renal, 108%; in the test on SF-268 CNS it was 109%; in the test with SF-295 CNS, 101%; in the test on SF-539 CNS, 102%. For the same molecule, the growth in the test on UACC-257 melanoma is 85.7%; in the test on M14 melanoma it was 104%.
For `C[C@H](Oc1cc(-c2cnn(C3CCNCC3)c2)cnc1N)c1c(Cl)ccc(F)c1Cl`, the growth in the test with NCI-H23 lung was 71.6%; with NCI-H226 lung it was 109%; in the test with NCI-H322M lung, 75.2%; in the test with HOP-62 NSCLC, 66.5%; with NCI-H460 lung it was 57.9%; in the test on HOP-92 NSCLC, 41.1%. In addition, the growth in the test with NCI-H522 lung is 73.1%; in the test with A549/ATCC NSCLC, 72%; with 786-0 renal, 49.2%; in the test on COLO 205 colon, 46.3%; in the test with DU-145 prostate it was 77.8%; in the test with K-562 leukemia, 5.27% (active). The growth in the test on MALME-3M melanoma was -38% (active); in the test on MDA-MB-231 breast it was 52.2%; in the test with RXF 393 renal, 31.6%; in the test on SF-268 CNS it was 59%; with SF-295 CNS it was 49.7%; in the test with SF-539 CNS, 68.3%. Besides, the growth in the test with UACC-257 melanoma is -45% (active); with M14 melanoma it was -51.9% (active).
On to `Cc1cnc(SCc2ccc(Cl)cc2Cl)nc1Nc1ccc(Cl)c(Cl)c1`, for which the growth was 92.8% in the test with NCI-H23 lung; 101% in the test on NCI-H226 lung; 82% in the test on NCI-H322M lung; 93.4% with HOP-62 NSCLC; 92.2% with NCI-H460 lung; 76% in the test with HOP-92 NSCLC. Also, the growth is 66.7% in the test with NCI-H522 lung; 78.2% in the test with A549/ATCC NSCLC; 92.3% with 786-0 renal; 117% in the test on COLO 205 colon; 95.1% in the test on DU-145 prostate; 69.3% in the test on K-562 leukemia. The growth was 103% in the test with MALME-3M melanoma; 88.3% with MDA-MB-231 breast; 97.4% in the test with RXF 393 renal; 90.5% with SF-268 CNS; 92.8% in the test on SF-295 CNS; 105% in the test with SF-539 CNS. The growth in the test on UACC-257 melanoma was 91.4%; in the test on M14 melanoma, 98.7%.
With `C[C@@H]1C(=O)[C@@H]2C[C@@H](O)[C@@H](O)C[C@]2(C)[C@H]2CC[C@@]3(C)C(=C12)CC[C@@H]3[C@@](C)(O)[C@H](O)CCC(C)(C)O`, the growth in the test on NCI-H23 lung is 103%; in the test with NCI-H226 lung, 99.5%; with NCI-H322M lung, 95.2%; in the test on HOP-62 NSCLC it was 91%; in the test on NCI-H460 lung, 105%; in the test with HOP-92 NSCLC, 97.5%. In addition, the growth in the test on NCI-H522 lung was 89%; with A549/ATCC NSCLC it was 92.8%; in the test on 786-0 renal, 100%; in the test on COLO 205 colon it was 117%; in the test on DU-145 prostate, 99.2%; in the test with K-562 leukemia it was 94.9%. For the same molecule, the growth in the test with MALME-3M melanoma was 103%; in the test on MDA-MB-231 breast it was 107%; with RXF 393 renal, 116%; in the test with SF-268 CNS, 98.2%; in the test with SF-295 CNS, 108%; in the test on SF-539 CNS, 103%. Moreover, the figures for the growth in the test with UACC-257 melanoma and with M14 melanoma were -10.5% (active) and 105%, respectively.
For `Cc1nnc(/N=C2\NC(=O)/C(=C/c3ccsc3)S2)s1`, the growth in the test on NCI-H23 lung is 89.8%; in the test with NCI-H226 lung it was 96%; with NCI-H322M lung it was 92.2%; with HOP-62 NSCLC it was 80.8%; in the test on NCI-H460 lung, 67.5%; in the test on HOP-92 NSCLC, 96.6%. Besides, the growth with NCI-H522 lung is 78.1%; in the test with A549/ATCC NSCLC, 100%; in the test on 786-0 renal, 94.6%; in the test on COLO 205 colon it was 92.2%; in the test on DU-145 prostate, 98.7%; in the test with K-562 leukemia it was 97.4%. For the same molecule, the growth was 80.8% in the test with MALME-3M melanoma; 108% in the test on MDA-MB-231 breast; 99.8% in the test with RXF 393 renal; 85.1% in the test on SF-268 CNS; 85.9% in the test on SF-295 CNS; 99.7% in the test with SF-539 CNS. Also, the values for the growth in the test with UACC-257 melanoma and in the test with M14 melanoma were 108% and 92%, respectively.
On to `N#CC1C(c2ccc(Cl)cc2)=Nc2c(c(-c3ccccc3)nn2-c2ccccc2)C12C(=O)Nc1ccc(Cl)cc12` (stereo not given), for which the growth was 50.7% in the test on NCI-H23 lung; 61.5% in the test with NCI-H226 lung; 79.2% in the test on NCI-H322M lung; 57.9% with HOP-62 NSCLC; 22.3% with NCI-H460 lung; -8.89% (active) in the test with HOP-92 NSCLC. Besides, the growth was 55.9% in the test with NCI-H522 lung; 27.2% in the test on A549/ATCC NSCLC; 42.9% with 786-0 renal; 51% with COLO 205 colon; 74% in the test with DU-145 prostate; 19.1% in the test with K-562 leukemia. For the same molecule, the growth in the test on MALME-3M melanoma is 70.3%; in the test on MDA-MB-231 breast, 41.2%; in the test with RXF 393 renal it was 28.3%; with SF-268 CNS, 39.1%; with SF-295 CNS it was 28.1%; in the test on SF-539 CNS, 43.8%. The growth in the test with UACC-257 melanoma was 53.6%; in the test on M14 melanoma, 34.6%.
